Source: PubChem BioAssay
hcGAS inh – Primary biochemical luminescence assay for human cyclic GMP-AMP synthase inhibitors | recombinant h-cGAS, ATP depletion, Kinase-Glo luminescence | Q8N884 | inhibition, % at 12.5 µM | 290,000 compounds, 0.081% hits;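 note: 0% = vehicle reaction and 100% = reaction without DNA for no activity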
NPYLR7 agonist – agonists of mosquito NPYLR7 receptor, primary screen, cell-based, Aedes aegypti, calcium fluorescence, mosquito biting behavior | AID 1259423, 2018 | 270,000 compounds, 0.15% hits | activation, % at 10 µM | HEK293T NPYLR7/Galpha15, GCaMP6s calcium fluorescence | Aedes aegypti neuropeptide Y-like receptor 7 (NPYLR7); in the data active = activation above about 40%;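 note: 0% = vehicle and 100% = reference agonist at the receptor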
mcGAS inh – cyclic GMP-AMP synthase inhibitors, mouse, primary biochemical chemiluminescence. inhibition, % at 12.5 µM. recombinant cGAS, Kinase-Glo ATP depletion luminescence. 160,000 compounds, 0.15% hits. Q8C6L5;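 note: 0% = negative control wells and 100% = reference inhibitor with no enzyme activity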
Target sequence (Q8C6L5 whole entry, looked up): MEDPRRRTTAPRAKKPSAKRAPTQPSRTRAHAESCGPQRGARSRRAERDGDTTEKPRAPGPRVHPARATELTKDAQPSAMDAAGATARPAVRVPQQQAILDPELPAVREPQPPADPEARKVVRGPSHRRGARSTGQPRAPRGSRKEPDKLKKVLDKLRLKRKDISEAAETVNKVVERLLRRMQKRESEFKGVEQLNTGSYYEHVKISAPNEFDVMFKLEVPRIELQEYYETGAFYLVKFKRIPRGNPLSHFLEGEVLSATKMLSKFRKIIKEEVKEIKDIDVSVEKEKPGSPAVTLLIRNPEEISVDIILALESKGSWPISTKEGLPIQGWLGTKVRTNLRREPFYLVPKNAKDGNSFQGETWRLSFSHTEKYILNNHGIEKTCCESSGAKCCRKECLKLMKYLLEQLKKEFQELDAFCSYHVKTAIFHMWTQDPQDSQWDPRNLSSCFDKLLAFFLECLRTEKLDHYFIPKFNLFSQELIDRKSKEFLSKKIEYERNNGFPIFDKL
An asterisk follows results filed as active; · = no result shown. An excerpt weighted towards active compounds, which were near 0.3% of everything screened. Cut-off read from the data, not from the text of the source, unless noted: active = inhibition above about 40%; inactive = the rest.

SMILES	hcGAS inh	NPYLR7 agonist	mcGAS inh
O=C(NCCN1CCCOC1=O)c1cccc2ccnn12	0	1	-14
CCOC(=O)c1ccccc1N1C(=O)/C(=C\c2ccncc2)N(C)C1=S	-6	-4	-3
COc1ccccc1C1CC(c2cccc(F)c2)=NN1C(=O)CN1CCC2(CC1)OCCO2 (stereo not drawn)	-4	2	-4
O=C(CN1CN(c2ccccc2)C2(CCN(C(=O)c3ccc(Br)cc3)CC2)C1=O)NCCc1ccccc1	-9	3	-6
COC(=O)CN(C)Cc1cn(-c2cccc(C)c2)nc1-c1cccc(F)c1	-2	0	·
CCC(C)[n+]1c(C)cc(C=C2Sc3ccccc3N2C)cc1C (stereo not drawn)	7	173*	·
O=c1cc(-c2ccccc2)n2c(=S)[nH]nc2[nH]1	64*	-3	·
Nc1c(S(=O)(=O)O)cc2c3c(cccc13)C(=O)N(CCO)C2=O	-8	93*	-1
CCOC(=O)Cn1c(=O)c2c(nc3n2CCCN3c2ccc(C)c(C)c2)n(C)c1=O	-3	3	-7
CCOc1cc(C=CC(=O)c2ccc3c(c2)OCCO3)cc(Br)c1OCC	-8	3	-7
Cc1ccc(Cl)c2sc(=NC(=O)C(C)C)n(C)c12	-5	9	-7
O=C(O)CN1C(=O)C(=NN2C(=O)CSC2=S)c2ccccc21	43*	-3	·
O=C(O)CN1C(=O)C(=C2C(=O)N(CC(=O)O)c3ccccc32)SC1=S	-8	1	-1
CCOCCCN1COc2ccc3c(c2C1)O/C(=C\c1ccc(OC)cc1)C3=O	-6	42	-8
COc1ccc(NC(=O)c2sc(=O)n(Cc3ccccc3OC(C)=O)c2C)cc1	-5	-2	·
C=CCN1C(=O)/C(=C\c2ccc(O)cc2)SC1=S	-7	55*	-6
O=C(CCl)Nc1cc([N+](=O)[O-])ccc1Cl	-2	-6	52*
Cc1ccccc1C1=NOC(CNCc2ccc(C(F)(F)F)cc2)C1 (stereo not drawn)	1	-4	0
O=C1NC(=S)SC1=Cc1c(F)cccc1Cl	48*	-3	·
O=C1c2cccc3c(C#Cc4ccccc4)ccc(c23)C(=O)N1c1ccccc1	-8	5	·
COc1ccc(-c2cnc3ncnn3c2N2CCCN(C(=O)Nc3ccccc3OC)CC2)cc1	0	14	-5
CCc1nn2c(Nc3ccc(NC(C)=O)cc3)cc(C)nc2c1-c1ccccc1	-5	-2	-9
COc1ccc(NC(=O)CN2C(=O)c3ccccc3NC23CCN(C)CC3)cn1	-12	49*	·
COc1ccccc1S(=O)(=O)N1CCC(C(=O)c2ccc(C)cc2)CC1	2	-6	·
COc1cccc(CN(C(=O)c2cccc(F)c2)C2CC2)c1OCc1nc(CO)cs1	-9	-6	-7
SMILES	hcGAS inh	NPYLR7 agonist	mcGAS inh
CCN1CCc2c(sc(NC(=O)c3ccc(OC)cc3)c2-c2nc3ccccc3s2)C1	0	10	-3
COCCN(Cc1ccc(C(C)(C)C)cc1)Cc1cccn1Cc1cccc(C)c1	1	17	-3
COCCN1CC(CO)C2(CCN(C(=O)C3CC=CC3)CC2)C1 (stereo not drawn)	45*	·	-7
CN1C(=CC(=O)C(F)(F)F)Sc2ccccc21	-10	3	-6
CCN1CCCC1CNC(=O)CCC1CCN(C2Cc3ccccc3C2)CC1 (stereo not drawn)	-7	0	·
CS(=O)(=O)CC(=O)N(Cc1ccccc1)CC1CCC1	-6	15	·
CC1CN(C(=O)c2cc3n(n2)CCN(Cc2ccc(Cl)cc2)C3=O)CC(C)O1 (stereo not drawn)	-3	14	-6
COC(=O)c1ccc(C(=O)NCc2ccc(-c3ncc(-c4cc(OC)ccc4OC)[nH]3)cc2)cc1	2	-7	1
Cc1ccc2c(n1)[nH]n1c(=O)cc(C)nc21	43*	7	·
COCCN=Cc1cc(Br)cc(Br)c1O	68*	9	2
O=C1/C(=C/c2cccc(F)c2)Oc2c1ccc(O)c2CN1CCN(CCO)CC1	9	57*	2
CC(NCC1CCC1)c1ccccc1 (stereo not drawn)	-3	-7	·
O=S(=O)(c1ccccc1)c1ccccc1Nc1ccccc1	78*	0	·
Cc1nnc(-c2cc(C)n(-c3cccc(C(=O)NCc4cc(F)cc(F)c4)c3)n2)o1	2	·	1
CCc1nc2n(n1)C(=O)C(C(c1ccccc1)N1CCN(C(=O)c3ccco3)CC1)S2 (stereo not drawn)	-3	-4	-7
COc1ccc(/C=C2\Oc3c4c(cc(C)c3C2=O)OCN(CC2CCCO2)C4)cc1OC (stereo not drawn)	1	15	3
C[n+]1ccc(C=CC(=O)c2ccc3cccc4c3c2CC4)cc1	-8	2	61*
CCC(C)N(Cc1c(-c2ccc(C)cc2)noc1N1CCCC1)C(=O)COC (stereo not drawn)	-2	6	-1
CC(C)N1CCc2c(sc(NC(=O)C3CC3)c2-c2nc3ccccc3s2)C1	45*	166*	32
O=C1C(Cl)=C(N2CCOCC2)C(=O)N1c1ccc(Cl)c(Cl)c1	-2	22	50*
Cc1nc2c(c(C)c1CNC(=O)Nc1nnc(C3CC3)s1)c(=O)[nH]n2C	3	1	·
Cc1cc(C=C2Sc3ccccc3N2C)cc(C)[n+]1-c1ccccc1	-3	76*	·
CN(C)CCNC(=O)CN1Cc2ccc(N3CCOCC3)nc2C1=O	-3	13	-4
CC(C)C(=O)Nc1sc2c(c1-c1nc3ccccc3s1)CCN(C)C2	10	49*	0
O=C(OCc1cc2c(cc1Br)OCO2)c1cccc(O)c1	-14	0	·
SMILES	hcGAS inh	NPYLR7 agonist	mcGAS inh
Cc1nn2c(=O)[nH]c(SCC(=O)NCCc3ccccc3)nc2c1-c1ccccc1	6	10	1
CC1CC(=O)Nc2c1c(NC(=O)c1nc3ccccc3s1)nn2C (stereo not drawn)	-5	-12	-13
COc1cccc(OC)c1C(=O)N1CCN(C(=O)c2ccccc2F)CC1	-2	4	-4
O=C1NC(=S)SC1=Cc1cc(Cl)c2c(c1)OCO2	14	3	38
N#CC1C(=N)SC(=N)C(C#N)C1c1cccc(Cl)c1Cl (stereo not drawn)	-2	14	18
Cc1cc(C)nc(SCc2cc(=O)c(OC(=O)Cc3ccc(Cl)cc3)co2)n1	-1	-10	31
COc1cccc(N2C(=O)CSC2c2ccc(NC(=O)c3ccc(Cl)c(Cl)c3)cc2)c1 (stereo not drawn)	0	3	-5
COc1ccccc1OCCCOc1ccc(Br)cc1Cl	1	60*	·
CC(=O)N1CC(CO)C2(CCN(C(=O)C3CC=CC3)CC2)C1 (stereo not drawn)	-9	·	-5
